Data published in article PMC7862700, “An all-to-all approach to the identification of sequence-specific readers for epigenetic DNA modifications on cytosine”.

Columns and labels:
Assay in all cases: DAPPL (digital affinity profiling via proximity ligation, sequencing); 10 mM Tris-HCl pH 7.5, 50 mM NaCl, 1 mM DTT, 4% glycerol, room temperature, 30 min; GST-TFs on glutathione beads, 16-mer random dsDNA library, 0.1% formaldehyde crosslink after washing; high values mean tight binding
Conditions in all cases: protein: recombinant; tags: N-terminal GST; dsDNA, one strand shown
FLI1 = biological target: T1, FLI1 (Homo sapiens, UniProt Q01543 1-452)
T1 sequence: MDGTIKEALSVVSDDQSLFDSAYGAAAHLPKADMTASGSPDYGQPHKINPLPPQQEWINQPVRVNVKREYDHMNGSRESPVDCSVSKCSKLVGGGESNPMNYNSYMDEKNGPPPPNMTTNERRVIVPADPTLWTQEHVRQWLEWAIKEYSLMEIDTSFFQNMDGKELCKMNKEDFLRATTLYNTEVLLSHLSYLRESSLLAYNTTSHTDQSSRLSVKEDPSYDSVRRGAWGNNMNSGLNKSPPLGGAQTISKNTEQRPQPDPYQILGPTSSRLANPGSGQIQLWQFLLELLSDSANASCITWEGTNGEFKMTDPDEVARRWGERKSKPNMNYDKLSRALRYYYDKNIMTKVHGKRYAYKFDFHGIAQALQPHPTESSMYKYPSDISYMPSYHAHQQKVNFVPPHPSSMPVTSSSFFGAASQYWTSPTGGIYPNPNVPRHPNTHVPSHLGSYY
Method in brief: (§1)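 Pools were built from human transcription factors expressed in yeast as GST fusions, captured on glutathione beads and DNA-barcoded, along with a tag-only sample. Incubation with 200 nmole of a 16-mer random double-stranded DNA library lasted 30 min at room temperature in Tris/NaCl/DTT/glycerol buffer, and was followed by washing, 0.1% formaldehyde crosslinking, proximity ligation, PCR amplification and Illumina NextSeq500 sequencing. Binding signal is the quotient of each hexamer's read frequency for a factor and its frequency for the tag-only sample.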

ELK1 = biological target: T2, ELK1 (Homo sapiens, UniProt P19419 1-428)
T2 sequence: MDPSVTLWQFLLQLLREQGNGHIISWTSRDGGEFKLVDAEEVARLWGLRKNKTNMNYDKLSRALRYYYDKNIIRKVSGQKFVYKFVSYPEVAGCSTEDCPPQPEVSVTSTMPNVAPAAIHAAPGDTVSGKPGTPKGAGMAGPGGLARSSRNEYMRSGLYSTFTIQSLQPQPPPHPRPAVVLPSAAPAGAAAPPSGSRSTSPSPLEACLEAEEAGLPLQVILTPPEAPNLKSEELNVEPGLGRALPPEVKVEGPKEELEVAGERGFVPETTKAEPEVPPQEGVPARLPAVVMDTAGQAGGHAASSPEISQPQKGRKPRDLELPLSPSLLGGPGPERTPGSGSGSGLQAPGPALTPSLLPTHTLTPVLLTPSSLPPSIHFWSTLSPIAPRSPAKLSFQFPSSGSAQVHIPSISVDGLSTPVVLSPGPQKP
Method in brief: as §1

GABPA = biological target: T3, GABPA (Homo sapiens, UniProt Q06546 1-454)
T3 sequence: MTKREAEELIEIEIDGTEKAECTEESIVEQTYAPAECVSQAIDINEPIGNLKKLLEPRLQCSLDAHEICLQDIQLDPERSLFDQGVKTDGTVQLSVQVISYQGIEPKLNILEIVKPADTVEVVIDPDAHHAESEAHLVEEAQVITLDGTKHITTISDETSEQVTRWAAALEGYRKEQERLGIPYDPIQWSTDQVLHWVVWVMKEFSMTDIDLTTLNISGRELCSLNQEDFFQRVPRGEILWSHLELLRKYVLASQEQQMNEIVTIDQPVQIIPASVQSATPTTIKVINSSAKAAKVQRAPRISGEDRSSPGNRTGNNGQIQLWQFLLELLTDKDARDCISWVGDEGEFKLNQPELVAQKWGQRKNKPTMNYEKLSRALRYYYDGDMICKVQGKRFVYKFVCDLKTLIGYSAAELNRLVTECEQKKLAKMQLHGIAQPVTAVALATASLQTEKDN
Method in brief: as §1

ERG = biological target: T4, ERG (Homo sapiens, UniProt P11308 1-479)
T4 sequence: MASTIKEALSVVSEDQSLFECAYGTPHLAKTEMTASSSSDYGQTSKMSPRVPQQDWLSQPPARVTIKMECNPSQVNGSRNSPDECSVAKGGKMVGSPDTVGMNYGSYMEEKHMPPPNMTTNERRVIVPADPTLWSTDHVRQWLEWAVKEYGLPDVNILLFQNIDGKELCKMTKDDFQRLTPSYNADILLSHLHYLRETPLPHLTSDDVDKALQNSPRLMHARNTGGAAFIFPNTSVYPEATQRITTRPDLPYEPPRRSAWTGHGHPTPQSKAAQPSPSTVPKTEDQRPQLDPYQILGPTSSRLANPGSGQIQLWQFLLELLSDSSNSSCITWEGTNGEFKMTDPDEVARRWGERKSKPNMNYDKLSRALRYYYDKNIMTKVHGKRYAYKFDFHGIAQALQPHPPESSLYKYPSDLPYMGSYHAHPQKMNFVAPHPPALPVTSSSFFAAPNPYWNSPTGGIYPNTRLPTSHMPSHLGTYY
Method in brief: as §1

ELF1 = ELF1 (Homo sapiens, UniProt P32519 1-619)
Chain of ELF1 (P32519 whole entry): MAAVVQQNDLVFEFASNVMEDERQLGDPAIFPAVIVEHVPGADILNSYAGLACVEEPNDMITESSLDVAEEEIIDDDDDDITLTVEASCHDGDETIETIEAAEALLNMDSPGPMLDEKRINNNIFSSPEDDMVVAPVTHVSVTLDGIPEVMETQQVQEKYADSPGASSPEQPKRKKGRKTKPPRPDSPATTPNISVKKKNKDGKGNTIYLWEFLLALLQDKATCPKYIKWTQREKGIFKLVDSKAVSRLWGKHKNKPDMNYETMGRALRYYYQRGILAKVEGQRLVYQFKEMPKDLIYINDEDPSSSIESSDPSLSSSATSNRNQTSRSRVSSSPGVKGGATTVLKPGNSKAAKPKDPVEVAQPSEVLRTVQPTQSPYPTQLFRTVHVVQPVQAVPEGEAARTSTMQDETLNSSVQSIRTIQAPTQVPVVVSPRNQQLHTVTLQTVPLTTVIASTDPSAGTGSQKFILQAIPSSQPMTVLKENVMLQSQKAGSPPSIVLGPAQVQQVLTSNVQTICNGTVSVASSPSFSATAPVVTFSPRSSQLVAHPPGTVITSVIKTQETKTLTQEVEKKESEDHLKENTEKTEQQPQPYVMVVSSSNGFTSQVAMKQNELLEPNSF
Method in brief: as §1

EHF = biological target: T5, EHF (Homo sapiens, UniProt Q9NZC4 1-300)
T5 sequence: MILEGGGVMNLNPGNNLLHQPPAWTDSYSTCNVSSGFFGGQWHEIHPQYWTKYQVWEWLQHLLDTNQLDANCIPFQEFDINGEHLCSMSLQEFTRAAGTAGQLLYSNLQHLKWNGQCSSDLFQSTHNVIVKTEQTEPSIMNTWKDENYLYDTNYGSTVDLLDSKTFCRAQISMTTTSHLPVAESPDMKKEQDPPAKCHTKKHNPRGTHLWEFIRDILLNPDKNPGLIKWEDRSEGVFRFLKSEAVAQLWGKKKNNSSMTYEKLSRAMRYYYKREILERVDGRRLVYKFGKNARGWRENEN
Method in brief: as §1

SPI1 = SPI1 (Homo sapiens, UniProt P17947 1-270)
Method in brief: as §1

SPIB = SPIB (Homo sapiens, UniProt Q01892 1-262)
Chain of SPIB (Q01892 whole entry): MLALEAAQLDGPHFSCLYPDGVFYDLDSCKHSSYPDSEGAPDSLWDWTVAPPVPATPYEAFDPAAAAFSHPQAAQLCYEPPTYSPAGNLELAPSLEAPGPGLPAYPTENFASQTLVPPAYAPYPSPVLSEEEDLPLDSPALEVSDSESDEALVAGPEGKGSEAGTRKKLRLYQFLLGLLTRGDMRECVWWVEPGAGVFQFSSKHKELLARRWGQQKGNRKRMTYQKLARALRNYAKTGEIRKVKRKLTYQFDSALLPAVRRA
Method in brief: as §1

ELK3 = biological target: T6, ELK3 (Homo sapiens, UniProt P41970 1-407)
T6 sequence: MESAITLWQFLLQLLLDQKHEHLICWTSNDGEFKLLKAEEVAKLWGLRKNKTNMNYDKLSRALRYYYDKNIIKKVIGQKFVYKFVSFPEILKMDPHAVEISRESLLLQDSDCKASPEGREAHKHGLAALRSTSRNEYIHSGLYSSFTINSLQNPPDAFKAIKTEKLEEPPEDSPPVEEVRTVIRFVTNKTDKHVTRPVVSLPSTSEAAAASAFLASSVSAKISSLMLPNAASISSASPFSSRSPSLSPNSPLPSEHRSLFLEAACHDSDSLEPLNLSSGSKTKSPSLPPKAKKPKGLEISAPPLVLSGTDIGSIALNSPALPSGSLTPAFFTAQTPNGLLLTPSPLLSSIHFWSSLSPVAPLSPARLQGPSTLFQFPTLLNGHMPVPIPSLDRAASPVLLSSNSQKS
Method in brief: as §1

FEV = biological target: T7, FEV (Homo sapiens, UniProt Q99581 1-238)
T7 sequence: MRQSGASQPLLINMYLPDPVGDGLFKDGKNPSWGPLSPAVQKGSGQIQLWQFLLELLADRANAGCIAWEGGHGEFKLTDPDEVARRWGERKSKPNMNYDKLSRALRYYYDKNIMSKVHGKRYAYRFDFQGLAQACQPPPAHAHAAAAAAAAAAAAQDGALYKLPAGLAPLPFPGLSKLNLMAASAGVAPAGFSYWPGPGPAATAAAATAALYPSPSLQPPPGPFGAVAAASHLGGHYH
Method in brief: as §1

ETV5 = ETV5 (Homo sapiens, UniProt P41161 1-510)
Chain of ETV5 (P41161 whole entry): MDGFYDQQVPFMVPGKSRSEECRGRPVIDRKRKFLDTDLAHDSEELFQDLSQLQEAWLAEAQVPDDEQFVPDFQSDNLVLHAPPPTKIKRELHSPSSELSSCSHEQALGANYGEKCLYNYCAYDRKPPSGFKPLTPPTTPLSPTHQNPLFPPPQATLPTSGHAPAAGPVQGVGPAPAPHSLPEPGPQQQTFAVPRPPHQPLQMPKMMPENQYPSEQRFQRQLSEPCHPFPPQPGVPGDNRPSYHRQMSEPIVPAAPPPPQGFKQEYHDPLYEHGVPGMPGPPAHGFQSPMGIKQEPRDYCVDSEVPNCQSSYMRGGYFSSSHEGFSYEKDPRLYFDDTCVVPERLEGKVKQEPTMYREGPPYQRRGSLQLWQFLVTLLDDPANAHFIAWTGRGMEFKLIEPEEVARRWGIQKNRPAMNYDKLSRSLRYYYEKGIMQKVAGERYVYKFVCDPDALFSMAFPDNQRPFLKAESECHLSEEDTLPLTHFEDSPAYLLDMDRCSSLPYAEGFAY
Method in brief: as §1

SPIC = biological target: T8, SPIC (Homo sapiens, UniProt Q8N5J4 1-248)
T8 sequence: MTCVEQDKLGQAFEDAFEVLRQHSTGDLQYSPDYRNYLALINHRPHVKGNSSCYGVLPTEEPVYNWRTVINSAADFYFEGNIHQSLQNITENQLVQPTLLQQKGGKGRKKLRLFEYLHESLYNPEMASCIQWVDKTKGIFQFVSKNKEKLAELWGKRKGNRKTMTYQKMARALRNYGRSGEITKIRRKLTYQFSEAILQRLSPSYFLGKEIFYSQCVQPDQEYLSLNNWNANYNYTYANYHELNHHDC
Method in brief: as §1

ELF4 = ELF4 (Homo sapiens, UniProt Q99607 1-663)
Chain of ELF4 (Q99607 whole entry): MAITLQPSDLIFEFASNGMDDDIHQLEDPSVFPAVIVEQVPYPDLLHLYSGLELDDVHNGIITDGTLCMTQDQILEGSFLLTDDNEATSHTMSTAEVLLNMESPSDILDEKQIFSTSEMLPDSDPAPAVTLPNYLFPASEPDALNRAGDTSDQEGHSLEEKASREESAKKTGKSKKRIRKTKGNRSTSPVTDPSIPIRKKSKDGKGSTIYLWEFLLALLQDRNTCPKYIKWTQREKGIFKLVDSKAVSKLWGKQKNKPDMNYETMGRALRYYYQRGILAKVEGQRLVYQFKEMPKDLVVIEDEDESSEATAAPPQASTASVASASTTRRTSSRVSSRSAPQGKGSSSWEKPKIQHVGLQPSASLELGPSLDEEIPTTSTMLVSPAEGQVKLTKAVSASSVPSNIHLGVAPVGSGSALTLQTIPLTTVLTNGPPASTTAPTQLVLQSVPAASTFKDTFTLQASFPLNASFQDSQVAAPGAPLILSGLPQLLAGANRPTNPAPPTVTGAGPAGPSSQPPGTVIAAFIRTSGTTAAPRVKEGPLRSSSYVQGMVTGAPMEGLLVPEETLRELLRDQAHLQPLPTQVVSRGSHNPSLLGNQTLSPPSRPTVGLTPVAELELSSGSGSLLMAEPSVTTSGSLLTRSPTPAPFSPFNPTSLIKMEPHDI
Method in brief: as §1

ELK4 = biological target: T9, ELK4 (Homo sapiens, UniProt P28324-2 1-405)
T9 sequence: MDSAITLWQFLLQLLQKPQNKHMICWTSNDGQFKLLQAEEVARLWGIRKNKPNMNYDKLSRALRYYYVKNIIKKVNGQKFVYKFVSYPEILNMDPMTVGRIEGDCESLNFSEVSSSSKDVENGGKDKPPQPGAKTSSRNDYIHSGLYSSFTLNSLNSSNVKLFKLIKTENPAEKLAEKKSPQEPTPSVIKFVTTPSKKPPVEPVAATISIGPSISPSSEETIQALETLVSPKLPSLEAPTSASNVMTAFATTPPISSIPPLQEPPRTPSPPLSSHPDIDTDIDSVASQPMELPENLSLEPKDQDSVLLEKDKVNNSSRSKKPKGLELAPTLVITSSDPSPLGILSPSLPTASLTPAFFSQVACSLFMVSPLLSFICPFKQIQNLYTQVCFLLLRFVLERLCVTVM
Method in brief: as §1

ETV2 = biological target: T10, ETV2 (Homo sapiens, UniProt O00321 1-342)
T10 sequence: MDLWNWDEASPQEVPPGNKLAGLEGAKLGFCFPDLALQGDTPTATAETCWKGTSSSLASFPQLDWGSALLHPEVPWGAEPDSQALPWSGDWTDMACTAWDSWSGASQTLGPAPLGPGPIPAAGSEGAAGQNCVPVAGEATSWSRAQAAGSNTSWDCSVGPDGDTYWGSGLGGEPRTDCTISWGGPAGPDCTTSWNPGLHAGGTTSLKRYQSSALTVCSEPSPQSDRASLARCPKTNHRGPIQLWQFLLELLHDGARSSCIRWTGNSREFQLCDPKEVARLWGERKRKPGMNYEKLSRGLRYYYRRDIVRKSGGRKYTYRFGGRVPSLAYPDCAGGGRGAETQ
Method in brief: as §1

ELF3 = biological target: T11, ELF3 (Homo sapiens, UniProt P78545 1-371)
T11 sequence: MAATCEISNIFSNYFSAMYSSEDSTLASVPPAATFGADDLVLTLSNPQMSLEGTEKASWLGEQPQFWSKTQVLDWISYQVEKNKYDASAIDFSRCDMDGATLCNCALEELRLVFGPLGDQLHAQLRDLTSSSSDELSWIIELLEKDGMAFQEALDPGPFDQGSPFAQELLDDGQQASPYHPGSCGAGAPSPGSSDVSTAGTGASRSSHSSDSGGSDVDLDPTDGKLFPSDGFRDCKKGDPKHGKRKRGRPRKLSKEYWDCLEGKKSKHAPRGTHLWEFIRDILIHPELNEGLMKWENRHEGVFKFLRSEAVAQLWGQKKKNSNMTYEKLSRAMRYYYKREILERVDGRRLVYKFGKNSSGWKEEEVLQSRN
Method in brief: as §1

ETV1 = ETV1 (Homo sapiens, UniProt P50549 1-477)
Chain of ETV1 (P50549 whole entry): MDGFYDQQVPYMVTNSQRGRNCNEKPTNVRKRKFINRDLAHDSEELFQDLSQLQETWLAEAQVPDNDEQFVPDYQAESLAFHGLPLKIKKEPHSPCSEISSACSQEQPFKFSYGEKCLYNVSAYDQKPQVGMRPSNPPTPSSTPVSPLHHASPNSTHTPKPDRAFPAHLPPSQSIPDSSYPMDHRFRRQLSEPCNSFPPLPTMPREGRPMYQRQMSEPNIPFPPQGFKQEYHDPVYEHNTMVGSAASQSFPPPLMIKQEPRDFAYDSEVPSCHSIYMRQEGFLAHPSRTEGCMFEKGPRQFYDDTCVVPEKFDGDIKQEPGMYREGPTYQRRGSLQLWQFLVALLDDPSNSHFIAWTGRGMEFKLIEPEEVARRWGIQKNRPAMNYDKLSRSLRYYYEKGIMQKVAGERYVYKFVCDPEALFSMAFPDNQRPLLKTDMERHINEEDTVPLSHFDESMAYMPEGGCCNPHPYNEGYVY
Method in brief: as §1

Sequence	binding signal (FLI1)	binding signal (ELK1)	binding signal (GABPA)	binding signal (ERG)	binding signal (ELF1)	binding signal (EHF)	binding signal (SPI1)	binding signal (SPIB)	binding signal (ELK3)	binding signal (FEV)	binding signal (ETV5)	binding signal (SPIC)	binding signal (ELF4)	binding signal (ELK4)	binding signal (ETV2)	binding signal (ELF3)	binding signal (ETV1)
GCTACA	1.16 fold enrichment (6-mer frequency, TF over GST control)	1.07 fold enrichment (6-mer frequency, TF over GST control)	1.22 fold enrichment (6-mer frequency, TF over GST control)	1.13 fold enrichment (6-mer frequency, TF over GST control)	1.17 fold enrichment (6-mer frequency, TF over GST control)	1.21 fold enrichment (6-mer frequency, TF over GST control)	1.2 fold enrichment (6-mer frequency, TF over GST control)	1.24 fold enrichment (6-mer frequency, TF over GST control)	1.19 fold enrichment (6-mer frequency, TF over GST control)	1.22 fold enrichment (6-mer frequency, TF over GST control)	1.18 fold enrichment (6-mer frequency, TF over GST control)	1.33 fold enrichment (6-mer frequency, TF over GST control)	1.18 fold enrichment (6-mer frequency, TF over GST control)	1.24 fold enrichment (6-mer frequency, TF over GST control)	1.17 fold enrichment (6-mer frequency, TF over GST control)	1.27 fold enrichment (6-mer frequency, TF over GST control)	1.13 fold enrichment (6-mer frequency, TF over GST control)
CTCCGT	1.32 fold enrichment (6-mer frequency, TF over GST control)	1.28 fold enrichment (6-mer frequency, TF over GST control)	1.22 fold enrichment (6-mer frequency, TF over GST control)	1.16 fold enrichment (6-mer frequency, TF over GST control)	1.21 fold enrichment (6-mer frequency, TF over GST control)	1.15 fold enrichment (6-mer frequency, TF over GST control)	1.19 fold enrichment (6-mer frequency, TF over GST control)	1.13 fold enrichment (6-mer frequency, TF over GST control)	1.38 fold enrichment (6-mer frequency, TF over GST control)	1.14 fold enrichment (6-mer frequency, TF over GST control)	1.24 fold enrichment (6-mer frequency, TF over GST control)	1.14 fold enrichment (6-mer frequency, TF over GST control)	1.3 fold enrichment (6-mer frequency, TF over GST control)	1.37 fold enrichment (6-mer frequency, TF over GST control)	1.17 fold enrichment (6-mer frequency, TF over GST control)	1.13 fold enrichment (6-mer frequency, TF over GST control)	1.15 fold enrichment (6-mer frequency, TF over GST control)
CACACA	1.17 fold enrichment (6-mer frequency, TF over GST control)	1.08 fold enrichment (6-mer frequency, TF over GST control)	1.14 fold enrichment (6-mer frequency, TF over GST control)	1.15 fold enrichment (6-mer frequency, TF over GST control)	1.16 fold enrichment (6-mer frequency, TF over GST control)	1.19 fold enrichment (6-mer frequency, TF over GST control)	1.07 fold enrichment (6-mer frequency, TF over GST control)	1.17 fold enrichment (6-mer frequency, TF over GST control)	1.2 fold enrichment (6-mer frequency, TF over GST control)	1.18 fold enrichment (6-mer frequency, TF over GST control)	1.16 fold enrichment (6-mer frequency, TF over GST control)	1.07 fold enrichment (6-mer frequency, TF over GST control)	1.16 fold enrichment (6-mer frequency, TF over GST control)	1.1 fold enrichment (6-mer frequency, TF over GST control)	1.23 fold enrichment (6-mer frequency, TF over GST control)	1.09 fold enrichment (6-mer frequency, TF over GST control)	1.06 fold enrichment (6-mer frequency, TF over GST control)
